“And” between values parts separate entries of the source, which are not always exact repeats. Identical values can stand only once. Out of some 5,500 compounds screened, about 2,000 (36%) were called active. Not shown: some 18% with an inconclusive outcome. No stated cut-off is given here; in the data, active means normalized growth mostly below about 0.91 (no sharp cut-off); inconclusive means no clear call, values can overlap the other calls; inactive means mostly above about 0.92. The list shows a part of the results. Some compounds were tested as several samples or in several runs, with calls that do not always agree.
Experiment: chemical genetic growth profiling, strain panel (AID 1159580);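 further: tested at 20 µM; growth read once vehicle control cultures reached saturation at 30 °C; 1 = growth at the plate median or of vehicle wells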
Conditions: growth OD

Measured: normalized growth

O=c1cc(-c2ccccc2)oc2cc(O)cc(O)c12
0.912 (inactive) and 0.807 (active): S. cerevisiae deletion strains, locus YOR083W, strain WHI5, stronger effect = lower value
0.943 (inactive) and 0.912 (active): S. cerevisiae deletion strains, locus YKR091W, strain srl3, stronger effect = lower value
0.908 (inactive) and 0.809 (active): S. cerevisiae deletion strains, locus YKL160W, strain elf1, stronger effect = lower value
0.944 (inactive) and 0.828 (active): S. cerevisiae deletion strains, locus YLR221C, strain rsa3, stronger effect = lower value
0.97 (inactive) and 0.818 (active): S. cerevisiae deletion strains, locus YNL248C, strain rpa49, stronger effect = lower value
0.882 (inactive) and 0.838 (active): S. cerevisiae deletion strains, locus YLR357W, strain rsc2, stronger effect = lower value
0.934 (inactive) and 0.871 (active): S. cerevisiae deletion strains, locus YMR231W, strain pep5, stronger effect = lower value
0.94 (inactive) and 0.912 (active): S. cerevisiae deletion strains, locus YKR026C, strain gcn3, stronger effect = lower value
0.957 (inactive) and 0.875 (active): S. cerevisiae deletion strains, locus YOR070C, strain gyp1, stronger effect = lower value
0.924 (inactive) and 0.838 (active): S. cerevisiae deletion strains, locus YLR258W, strain gsy2, stronger effect = lower value
0.943 (inactive) and 0.867 (active): S. cerevisiae deletion strains, locus YLR027C, strain aat2, stronger effect = lower value
inactive: S. cerevisiae deletion strains, locus YJR075W, strain HOC1, stronger effect = lower value 0.924 | S. cerevisiae deletion strains, locus YKL068W, stronger effect = lower value 0.943 | S. cerevisiae deletion strains, locus YKL190W, strain CNB1, stronger effect = lower value 0.941 | S. cerevisiae deletion strains, locus YLL001W, strain dnm1, stronger effect = lower value 0.94 and 0.905 | S. cerevisiae deletion strains, locus YLR039C, strain RIC1, stronger effect = lower value 0.715 | S. cerevisiae deletion strains, locus YLR058C, strain SHM2, stronger effect = lower value 0.965 | S. cerevisiae deletion strains, locus YLR102C, strain apc9, stronger effect = lower value 0.947 | S. cerevisiae deletion strains, locus YLR262C, strain YPT6, stronger effect = lower value 0.684 | S. cerevisiae deletion strains, locus YLR330W, strain CHS5, stronger effect = lower value 0.972 | S. cerevisiae deletion strains, locus YLR342W, strain FKS1 (second series), stronger effect = lower value 0.862 | S. cerevisiae deletion strains, locus YLR370C, strain arc18, stronger effect = lower value 0.958 and 0.933 | S. cerevisiae deletion strains, locus YLR371W, strain rom2, stronger effect = lower value 0.951 | S. cerevisiae deletion strains, locus YLR384C, strain iki3, stronger effect = lower value 0.938 and 0.931 | S. cerevisiae deletion strains, locus YML016C, strain PPZ1, stronger effect = lower value 0.985 | S. cerevisiae deletion strains, locus YML120C, strain ndi1, stronger effect = lower value 0.944 and 0.942 | S. cerevisiae deletion strains, locus YML124C, strain tub3, stronger effect = lower value 0.952 | S. cerevisiae deletion strains, locus YMR078C, strain ctf18, stronger effect = lower value 0.928 | S. cerevisiae deletion strains, locus YMR125W, strain sto1, stronger effect = lower value 0.929 and 0.907 | S. cerevisiae deletion strains, locus YMR129W, stronger effect = lower value 0.94 | S. cerevisiae deletion strains, locus YMR223W, strain ubp8, stronger effect = lower value 0.906 | S. cerevisiae deletion strains, locus YMR263W, strain SAP30, stronger effect = lower value 0.927 | S. cerevisiae deletion strains, locus YNL067W, strain RPL9B, stronger effect = lower value 0.898 | S. cerevisiae deletion strains, locus YNL128W, strain TEP1, stronger effect = lower value 0.972 | S. cerevisiae deletion strains, locus YNL153C, strain GIM3, stronger effect = lower value 0.931 | S. cerevisiae deletion strains, locus YNL183C, strain NPR1, stronger effect = lower value 0.894 | S. cerevisiae deletion strains, locus YNL250W, strain rad50, stronger effect = lower value 0.925 | S. cerevisiae deletion strains, locus YNL322C, strain KRE1, stronger effect = lower value 0.978 | S. cerevisiae deletion strains, locus YNR049C, strain mso1, stronger effect = lower value 0.966 and 0.944 | S. cerevisiae deletion strains, locus YNR052C, strain pop2, stronger effect = lower value 0.944 | S. cerevisiae deletion strains, locus YOL006C, strain TOP1, stronger effect = lower value 0.686 | S. cerevisiae deletion strains, locus YOL012C, strain htz1 0.62 | S. cerevisiae deletion strains, locus YOR001W, strain rrp6, stronger effect = lower value 0.941 and 0.903 | S. cerevisiae deletion strains, locus YOR061W, strain CKA2, stronger effect = lower value 0.98 | S. cerevisiae deletion strains, locus YOR069W, strain VPS5, stronger effect = lower value 0.988 | S. cerevisiae deletion strains, locus YOR080W, strain dia2, stronger effect = lower value 0.97 and 0.934 | S. cerevisiae deletion strains, locus YOR136W, strain idh2, stronger effect = lower value 0.968 | S. cerevisiae deletion strains, locus YOR231W, strain MKK1, stronger effect = lower value 0.905 | S. cerevisiae deletion strains, locus YOR265W, strain rbl2, stronger effect = lower value 0.947 and 1.01 | S. cerevisiae deletion strains, locus YOR316C, strain cot1, stronger effect = lower value 0.945 | S. cerevisiae deletion strains, locus YPL055C, strain LGE1, stronger effect = lower value 0.91 | S. cerevisiae deletion strains, locus YPL106C, strain sse1, stronger effect = lower value 0.911 and 0.879 | S. cerevisiae deletion strains, locus YPL241C, strain CIN2, stronger effect = lower value 0.985 | S. cerevisiae deletion strains, locus YPL256C, strain CLN2, stronger effect = lower value 0.891 | S. cerevisiae deletion strains, locus YPR119W, strain clb2, stronger effect = lower value 0.937 | S. cerevisiae deletion strains, locus YPR141C, strain kar3, stronger effect = lower value 0.942 | S. cerevisiae deletion strains, locus YPR167C, strain met16, stronger effect = lower value 0.947 | S. cerevisiae deletion strains, strain wtn01, stronger effect = lower value 0.912 | S. cerevisiae strains, strain wild type, stronger effect = lower value 0.956
active: S. cerevisiae deletion strains, locus YKL009W, strain mrt4, stronger effect = lower value 0.667 | S. cerevisiae deletion strains, locus YKL085W, strain MDH1 (second series), stronger effect = lower value 0.888 | S. cerevisiae deletion strains, locus YKL085W, strain MDH1, stronger effect = lower value 0.888 | S. cerevisiae deletion strains, locus YKR001C, strain vps1, stronger effect = lower value 0.813 | S. cerevisiae deletion strains, locus YLR113W, strain HOG1, stronger effect = lower value 0.831 | S. cerevisiae deletion strains, locus YLR262C, strain YPT6 (second series), stronger effect = lower value 0.677 and 0.514 | S. cerevisiae deletion strains, locus YLR268W, strain sec22, stronger effect = lower value 0.837 | S. cerevisiae deletion strains, locus YLR320W, strain mms22, stronger effect = lower value 0.837 and 0.73 | S. cerevisiae deletion strains, locus YLR418C, strain cdc73, stronger effect = lower value 0.761 | S. cerevisiae deletion strains, locus YML032C, strain rad52, stronger effect = lower value 0.87 | S. cerevisiae deletion strains, locus YMR058W, strain fet3, stronger effect = lower value 0.893 and 0.653 | S. cerevisiae deletion strains, locus YMR205C, strain PFK2, stronger effect = lower value 0.87 and 0.693 | S. cerevisiae deletion strains, locus YMR307W, strain GAS1, stronger effect = lower value 0.551 | S. cerevisiae deletion strains, locus YNL071W, strain lat1, stronger effect = lower value 0.891 and 0.727 | S. cerevisiae deletion strains, locus YNL233W, strain BNI4, stronger effect = lower value 0.869 | S. cerevisiae deletion strains, locus YNL271C, strain bni1, stronger effect = lower value 0.904 | S. cerevisiae deletion strains, locus YNL298W, strain CLA4, stronger effect = lower value 0.893 | S. cerevisiae deletion strains, locus YNL307C, strain MCK1, stronger effect = lower value 0.834 | S. cerevisiae deletion strains, locus YOL147C, strain pex11, stronger effect = lower value 0.929 | S. cerevisiae deletion strains, locus YOR144C, strain elg1, stronger effect = lower value 0.932 | S. cerevisiae deletion strains, locus YOR184W, strain ser1, stronger effect = lower value 0.761 | S. cerevisiae deletion strains, locus YOR270C, strain vph1, stronger effect = lower value 0.746 and 0.518 | S. cerevisiae deletion strains, locus YPL051W, strain arl3, stronger effect = lower value 0.905 and 0.701 | S. cerevisiae deletion strains, locus YPR163C, strain tif3, stronger effect = lower value 0.883
0.926 (inactive) and 0.776 (active): S. cerevisiae deletion strains, locus YPL078C, strain atp4, stronger effect = lower value
0.97 (inactive) and 0.877 (active): S. cerevisiae deletion strains, locus YNL322C, strain KRE1 (second series), stronger effect = lower value
0.946 (inactive) and 0.903 (active): S. cerevisiae deletion strains, locus YLR342W, strain FKS1, stronger effect = lower value
0.946 (inactive) and 0.915 (active): S. cerevisiae deletion strains, locus YLL041C, strain sdh2, stronger effect = lower value
0.936 (inactive) and 0.919 (active): S. cerevisiae deletion strains, locus YLL026W, stronger effect = lower value
0.954 (inactive) and 0.871 (active): S. cerevisiae deletion strains, locus YNL209W, strain ssb2, stronger effect = lower value
0.901 (inactive) and 0.85 (active): S. cerevisiae deletion strains, locus YOR290C, strain snf2, stronger effect = lower value
0.962 (inactive) and 0.886 (active): S. cerevisiae deletion strains, locus YPL240C, strain hsp82, stronger effect = lower value
0.915 (inactive) and 0.802 (active): S. cerevisiae deletion strains, locus YOR106W, strain vam3, stronger effect = lower value
